# ChEMBL document CHEMBL1961873, “Compounds: GSK PKIS; Assays: Nanosyn kinase panel” (2012)
# Biological target: Casein kinase I isoform gamma-3 (Homo sapiens) (UniProt Q9Y6M4)
# Conditions: at 1 µM
# 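Note: mean inhibition of CK1-g3, GSK PKIS screen.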
# Casein kinase I isoform gamma-3 (Homo sapiens), sequence (Q9Y6M4 whole entry, looked up, canonical isoform): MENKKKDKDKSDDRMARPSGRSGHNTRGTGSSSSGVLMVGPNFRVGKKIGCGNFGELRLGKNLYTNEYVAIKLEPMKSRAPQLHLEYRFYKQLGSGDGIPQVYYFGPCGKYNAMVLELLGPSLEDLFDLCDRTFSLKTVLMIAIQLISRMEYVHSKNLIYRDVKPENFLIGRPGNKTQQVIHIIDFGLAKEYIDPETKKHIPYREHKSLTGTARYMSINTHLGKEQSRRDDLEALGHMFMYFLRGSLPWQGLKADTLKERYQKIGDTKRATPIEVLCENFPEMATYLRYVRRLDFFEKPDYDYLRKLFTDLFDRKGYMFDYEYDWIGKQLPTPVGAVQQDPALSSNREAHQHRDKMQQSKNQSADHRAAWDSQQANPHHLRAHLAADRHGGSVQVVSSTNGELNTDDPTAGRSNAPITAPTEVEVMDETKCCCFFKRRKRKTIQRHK
row,Structure (SMILES),inhibition
1,CC1=C(C(=O)Nc2cc(Cl)c3[nH]ncc3c2)C(c2ccc(C(F)(F)F)cc2)CC(=O)N1 (configuration not stated),2.92%
2,c1cc(-c2cnn3nc(N4CCOCC4)ccc23)nc(NC2CC2)n1,8.91%
3,CC(C)COC(=O)c1ccc2c(c1)/C(=C/Nc1ccc(S(N)(=O)=O)cc1)C(=O)N2,20.6%
4,Fc1ccc(-c2cc(-c3c[nH]nc3-c3ccccn3)ccn2)cc1,6.73%
5,COC(=O)c1sc(-n2cnc3cc(OC)c(OC)cc32)cc1OCc1ccccc1C(F)(F)F,2.94%
6,Nc1ncc(-c2cccc(S(N)(=O)=O)c2)c2scc(-c3ccc(F)c(Cl)c3)c12,4.97%
7,Fc1ccc(-c2nn3ncccc3c2-c2ccnc(Nc3ccc4c(c3)OCCO4)n2)cc1,76.1%
8,COc1cc(Nc2nccc(Nc3ccc4c(C)n[nH]c4c3)n2)cc(OC)c1OC,-0.68%
9,O=C(O[C@H]1CN[C@H](C#Cc2cc3ncnc(Nc4ccc(Cc5ccccc5)cc4)c3s2)C1)N1CCOCC1,0.75%
10,Nc1nc(-c2ccc(F)cc2)c(-c2ccc3ncccc3n2)s1,16.9%
11,COc1ccc(-c2nn3ncccc3c2-c2ccnc(Nc3ccc4c(c3)OCCO4)n2)cc1,1.38%
12,CNC(=O)c1cncc(/C=C/c2ccccc2Cl)c1,-0.89%
13,CCn1c(-c2nonc2N)nc2ccccc21,4.86%
14,N#Cc1c(NC(=O)CN2CCOCC2)sc2c1CCCC2,6.07%
15,NS(=O)(=O)c1ccc(N/N=C2\C(=O)Nc3ccc4ncccc4c32)cc1,12.7%
16,Nc1nc(-c2cccc(Cl)c2)c(-c2ccc3ncccc3n2)s1,24.7%
17,c1ccc(-c2nc3n(c2-c2ccc4c(c2)OCO4)CCC3)nc1,4.18%
